# Measured values reported in PubChem BioAssay (EPA / NIEHS).
# The source made the active and inactive calls. How the source made its calls: active means hit-call score of the fitted dose curve at least 0.9, where 1 is the maximum; inactive means score below 0.9.
# Assays:
# [1] = BSK_3C_SRB: Viability Assessment in the BioMAP Diversity Plus: 3C Assay (AID 2283023); details: primary human endothelial cells (HUVEC);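 further: cells read 24 h after compound dosing; fitted both ways against DMSO so a hit may be signal rise or drop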
# In short: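 Absorbance at 560 nm of sulforhodamine B-stained (0.1%) total protein served as a cytotoxicity readout in human umbilical vein endothelial cells, 24 h after chemical treatment. Signal was fitted bidirectionally relative to DMSO.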
# [2] = read-out: Matrix Metallopeptidase 1 (MMP1), MMP1 (gene 4312); experiment: BSK_BE3C_MMP1: BioMAP Diversity Plus: BE3C Assay for Matrix Metallopeptidase 1 (MMP1) Biomarker Activity (AID 2283024); details: primary human bronchial epithelial cells; actives raise or lower the signal
# In short: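 Human primary bronchial epithelial cells (BE3C system) dosed for 24 h; MMP-1 quantified by ELISA. Bidirectional fit against DMSO; cytotoxicity tracked in parallel cultures by SRB total-protein staining.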
# [3] = BSK_3C_Vis: BioMAP Diversity Plus: 3C Assay for Morphology Visualization (AID 2283025); details: primary human endothelial cells (HUVEC);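 further: fitted both ways so gain or loss versus DMSO counts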;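 on AC50: light microscopy image of cell morphology used as background control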
# In short: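 Human umbilical vein endothelial cell morphology was inspected by light microscopy 24 h after chemical dosing; scored bidirectionally relative to DMSO.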
# [4] = read-out: Pselectin, SELP (gene 6403); experiment: BSK_4H_Pselectin: BioMAP Diversity Plus: 4H Assay for Pselectin Biomarker Activity (AID 2283026); details: primary human endothelial cells (HUVEC); actives raise or lower the signal
# In short: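 Primary human umbilical vein endothelial cells were treated 24 h, and cell-surface P-selectin was then quantified by ELISA. Bidirectional fit versus DMSO; cytotoxicity checked in parallel cultures by SRB total-protein staining.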
# [5] = BSK_4H_SRB: Viability Assessment in the BioMAP Diversity Plus: 4H Assay (AID 2283027); details: primary human endothelial cells (HUVEC);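 further: cells exposed to compound for 24 h before staining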;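 on AC50: curves fitted both ways versus DMSO so AC50 may be loss or gain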
# In short: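 Human umbilical vein endothelial cells were dosed with chemical and, after 24 h, fixed with 10% TCA, stained with 0.1% sulforhodamine B, and read at 560 nm to give total protein as a cytotoxicity measure. Bidirectional fitting relative to DMSO control.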
# [6] = BSK_BE3C_SRB: Viability Assessment in the BioMAP Diversity Plus: BE3C Assay (AID 2283028); details: primary human bronchial epithelial cells;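 on AC50: fitted both ways so AC50 may mark signal gain or loss versus DMSO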
# In short: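 Cells (human bronchial epithelial, primary) are treated with chemicals, and after 24 h the parallel cultures are fixed in 10% TCA. These are then stained with 0.1% SRB and read at 560 nm. Gain or loss of signal is fitted relative to DMSO.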
# [7] = read-out: Thrombomodulin, THBD (gene 7056); experiment: BSK_3C_Thrombomodulin: BioMAP Diversity Plus: 3C Assay for Thrombomodulin Biomarker Activity (AID 2283029); details: primary human endothelial cells (HUVEC); actives raise or lower the signal
# In short: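 Human umbilical vein endothelial cells were exposed to chemicals for 24 h; cell-surface thrombomodulin quantified by ELISA, with bidirectional fitting against DMSO baseline.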
# [8] = read-out: Urokinase-type plasminogen activator receptor (uPAR), PLAUR (gene 5329); experiment: BSK_4H_uPAR: BioMAP Diversity Plus: 4H Assay for Urokinase-type plasminogen activator receptor (uPAR) Biomarker Activity (AID 2283030); details: primary human endothelial cells (HUVEC); actives raise or lower the signal
# In short: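 Cell-surface uPAR ELISA signal, measured 24 h after dosing human umbilical vein endothelial cells, was analyzed with bidirectional fitting relative to DMSO. Parallel SRB staining of total protein tracked overt cytotoxicity.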
# [9] = read-out: Vascular endothelial growth factor receptor 2 (Homo sapiens) (UniProt P35968); experiment: BSK_4H_VEGFRII: BioMAP Diversity Plus: 4H Assay for Vascular endothelial growth factor receptor 2 (VEGFR2) Biomarker Activity (AID 2283031); details: primary human endothelial cells (HUVEC); actives raise or lower the signal;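 on AC50: cell-surface VEGFR2 protein level quantified by ELISA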
# In short: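 ELISA read-out of VEGFRII in primary human umbilical vein endothelium, taken 24 h after chemical treatment. Responses are expressed relative to DMSO, with bidirectional fitting.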
# [10] = read-out: Human Leukocyte Antigen - DR isotype (HLADR), HLA-DRA (gene 3122); experiment: BSK_BE3C_HLADR: BioMAP Diversity Plus: BE3C Assay for Human Leukocyte Antigen - DR isotype (HLADR) Biomarker Activity (AID 2283032); details: primary human bronchial epithelial cells; actives raise or lower the signal
# In short: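 Human primary bronchial epithelial cells (BE3C system) exposed to compound for 24 hours; cell-surface HLA-DR measured by ELISA, fitted bidirectionally relative to DMSO. Total protein by SRB in parallel cultures tracked cytotoxicity.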
SMILES,AC50 [1],outcome [2],AC50 [3],AC50 [4],AC50 [5],outcome [6],outcome [7],AC50 [8],AC50 [9],AC50 [10],AC50 [2],AC50 [6],outcome [1],outcome [3],outcome [4],outcome [5],outcome [8],outcome [9],outcome [10],AC50 [7]
CC(C)(C)c1cc(/C=C2\SC(N)=NC2=O)cc(C(C)(C)C)c1O,29.1 µM (active),inactive,16.3 µM (active),13.3 µM (active),28.7 µM (active),inactive,inactive,36.7 µM (active),27.4 µM (active),7.46 µM (active),–,–,–,–,–,–,–,–,–,–
CCOC(=O)O[C@H](C)OC(=O)c1ccc2c(c1)cc(C(=O)NC1CCN(C(C)C)CC1)n2Cc1cc(-c2ccc(Cl)s2)on1,5.03 µM (active),–,5.3 µM (active),6.95 µM (active),5.07 µM (active),–,inactive,7.66 µM (active),5.06 µM (active),10.7 µM (active),13.2 µM (active),6.07 µM (active),–,–,–,–,–,–,–,–
CC1=CC(=O)/C(=C(/C)O)C(=O)O1,–,inactive,–,–,–,inactive,inactive,–,–,–,–,–,inactive,inactive,inactive,inactive,inactive,inactive,inactive,–
Cc1cccc2ccccc12,–,inactive,–,–,–,inactive,inactive,–,–,–,–,–,inactive,inactive,inactive,inactive,inactive,inactive,inactive,–
O=c1c(-c2ccc(O)cc2)coc2cc(O)cc(O)c12,25.8 µM (active),–,39 µM (active),17.1 µM (active),14.7 µM (active),inactive,inactive,14.1 µM (active),–,–,15.3 µM (active),–,–,–,–,–,–,inactive,inactive,–
O=C1c2ccccc2C(=O)N1CCc1noc(-c2ccc(CN3CCCCCC3)s2)n1,–,inactive,–,17.8 µM (active),–,inactive,inactive,22.8 µM (active),–,–,–,–,inactive,inactive,–,inactive,–,inactive,inactive,–
O=CCCCC=O,31.7 µM (active),inactive,–,30.7 µM (active),–,inactive,inactive,–,–,33.5 µM (active),–,–,–,inactive,–,inactive,inactive,inactive,–,–
Cc1ccc2oc(CN(Cc3ccccc3)C(=O)Nc3c(F)cc(F)cc3F)c(-c3ccc(Cl)cc3)c2c1,–,inactive,–,–,–,inactive,inactive,–,–,–,–,–,inactive,inactive,inactive,inactive,inactive,inactive,inactive,–
CO[C@H]1/C=C/O[C@@]2(C)Oc3c(C)c(O)c4c(O)c(c(/C=N/N5CCN(C)CC5)c(O)c4c3C2=O)NC(=O)/C(C)=C\C=C\[C@H](C)[C@H](O)[C@@H](C)[C@@H](O)[C@@H](C)[C@H](OC(C)=O)[C@@H]1C,–,inactive,–,–,–,inactive,inactive,–,–,–,–,–,inactive,inactive,inactive,inactive,inactive,inactive,inactive,–
Clc1ccccc1C(c1ccccc1)(c1ccccc1)n1ccnc1,11.9 µM (active),–,14.5 µM (active),8.64 µM (active),24.9 µM (active),–,–,18.3 µM (active),–,8.22 µM (active),11.8 µM (active),8.78 µM (active),–,–,–,–,–,inactive,–,8.39 µM (active)
CCCCCCCCOc1ccc(C(=O)c2ccccc2)c(O)c1,28.7 µM (active),inactive,–,–,–,inactive,–,–,–,–,–,–,–,inactive,inactive,inactive,inactive,inactive,inactive,7.71 µM (active)
CCCCCCCC[Si](OCC)(OCC)OCC,31.4 µM (active),inactive,–,–,32.8 µM (active),inactive,–,33.2 µM (active),–,–,–,–,–,inactive,inactive,–,–,inactive,inactive,21 µM (active)
C[C@]12CC[C@@H]3c4ccc(O)cc4CC[C@H]3[C@@H]1CCC2=O,–,–,–,–,–,inactive,inactive,–,–,–,3.97 µM (active),–,inactive,inactive,inactive,inactive,inactive,inactive,inactive,–
OC12N=C(c3ccccc3)SC1Cc1cc(Cl)ccc12 (stereo not given),28.1 µM (active),–,–,–,–,inactive,inactive,–,–,–,15.3 µM (active),–,–,inactive,inactive,inactive,inactive,inactive,inactive,–
O=C(O)c1ccccc1-n1cc(C(=O)O)c(=O)c2cc(Nc3c(F)cc(F)cc3Cl)c(Cl)cc21,–,inactive,–,–,–,inactive,inactive,–,–,–,–,–,inactive,inactive,inactive,inactive,inactive,inactive,inactive,–
O=c1[nH]sc2ccccc12,13.8 µM (active),–,5.31 µM (active),5.54 µM (active),20 µM (active),–,–,20 µM (active),–,28.1 µM (active),26 µM (active),37.1 µM (active),–,–,–,–,–,inactive,–,5.42 µM (active)
COc1ccc2cc(S(=O)(=O)N[C@H](CC(=O)N[C@H](Cc3ccc(CN4[C@H](C)CCC[C@@H]4C)cc3)C(=O)N(C)C(C)C)c3ccc4c(c3)OCO4)ccc2c1,20.8 µM (active),inactive,5.55 µM (active),10.8 µM (active),19.1 µM (active),inactive,inactive,19.1 µM (active),–,32.8 µM (active),–,–,–,–,–,–,–,inactive,–,–
CC(C)(O)c1ccc(CNC(=O)c2cccnc2Oc2ccc3nonc3c2)cc1,–,inactive,–,–,–,inactive,inactive,–,–,–,–,–,inactive,inactive,inactive,inactive,inactive,inactive,inactive,–
CC(C)(c1cc(Br)c(O)c(Br)c1)c1cc(Br)c(O)c(Br)c1,29.6 µM (active),–,37.8 µM (active),30.2 µM (active),28.7 µM (active),–,–,28.9 µM (active),–,7.25 µM (active),9.3 µM (active),5.06 µM (active),–,–,–,–,–,inactive,–,8.15 µM (active)
